Data: PubChem BioAssay AID1347076 (National Center for Advancing Translational Sciences (NCATS), 2019)
Out of some 400,000 compounds screened, about 13,000 (3.2%) were called active. Entries that show only a call come without a potency. Inconclusive results (about 18%) are left out. Calls come from the whole dose curve; as a rule, active = well fitted cell-killing curve with a large enough effect; inconclusive = small, poorly fitted or top-dose-only effect, or effect the other way; inactive = flat fitted curve, though single readings scatter. Many of the other results were omitted from the sample, so actives are more common in it than they were.

Experiment: qHTS assay for MDR1-selective chemotherapeutics: Primary screen using the drug-selected MDR subline cells KB-V1; note: nearly all actives have a fitted effect of over 60% in size
Conditions: KB-V1 MDR cells viability, CellTiter-Glo, 72 h; series mostly up to 46.1 µM
Excerpt: A prime difficulty in effectively treating cancer is the development of cellular resistance to multiple structurally unrelated anticancer drugs, a phenomenon known as multidrug resistance (MDR). […] Numerous strategies to overcome P-gp-mediated MDR have been explored, including the design of drugs that evade recognition and efflux, and development of inhibitors to block efflux and restore drug accumulation. […] An alternative approach is to exploit resistance by identifying drugs that target MDR cells over the non-resistant parental cells from which they were selected. […] The development of MDR1-selective agents represents a new strategy for resolving multidrug resistance, as it remains a long-standing clinical challenge for cancer chemotherapy.
Our goal is to identify compounds that selectively kill P-gp-expressing MDR cells. We will identify MDR1-selective compounds by comparing toxicity of compounds in the screening library against parental, drug-naive (KB-3-1) adenocarcinoma cells as well as their drug-selected MDR sub-line (KB-V1). The differential toxicity of compounds against these two cell lines will be used to identify MDR1-selective compounds, whose cytotoxicity is potentiated, rather than diminished, by P-gp expression. This assay will be utilized to conduct a quantitative high-throughput screen (qHTS) in collaboration with the NIH Chemical Genomics Center to identify selective agents, and probe hits arising from the screen will be validated using secondary assays and characterized through a well-established follow-up research program. This screen was run against the entire NCGC library collection of about 400,000 compounds.
NIH Molecular Libraries Probe Production Network [MLPCN]
NIH Chemical Genomics Center [NCGC]
PI: Michael Gottesman, National Cancer Institute, NIH
Briefly, 5 microL of media containing either KB-V1 cells (columns 1-2, 4-48) are dispensed into Greiner white, treated solid-bottom 1536-well assay plates (media-only control is added to column 3). Compounds are then transferred via Kalypsys pin tool equipped with 1536-pin array (10 nL slotted pins, V&P Scientific, San Diego, CA). Following addition of compound, the plates are incubated at 37 degrees C for 72 hours. CellTiter-Glo (2.5 µL/well) is then added, and the plates are read in a ViewLux reader (Perkin-Elmer, clear luminescence filter, 1 second exposure, 1x binning) following a 10 minute incubation. All cells are dispensed in DMEM phenol-red free media containing 10% FBS.
Library plates were screened starting from the lowest and proceeding to the highest concentration. Vehicle-only plates, with DMSO being pin-transferred to columns 5-48, will be inserted uniformly at the beginning and the end of each library in order to monitor and record any shifts in the background, which can be affected by reagent dispensers or loss in enzyme activity over time. Screening data will be corrected, normalized, and concentration-effect relationships will be derived by using publicly-available NCGC, NCATS curve fitting algorithms (http://ncgc.nih.gov/pub/openhts).
Potency is the fitted concentration of half-maximal effect.

SMILES	Potency
O=S(=O)(c1ccc(SCc2ccc(Br)cc2)nc1)N1CCOCC1	13 µM (active)
Cc1ccccc1Nc1nc(N)nc(CSc2ccccc2)n1	inactive
Cc1[nH]c2ccccc2c1C(=O)CN1CC(C)CC(C)C1 (configuration not stated)	inactive
CCC(=O)N1c2ccccc2CC1C(=O)N1CCN(c2ccccc2F)CC1 (configuration not stated)	inactive
COc1ccc(CCC(=O)Nc2ccc(Cl)c(S(=O)(=O)N3CCOCC3)c2)cc1OC	16.4 µM (active)
Cc1ccccc1NC(=O)Cn1cc(C(=O)c2cccs2)c2ccccc21	inactive
COc1ccc(N2CCN(C(=O)c3ccc4c(Cl)c5c(nc4c3)CCCC5)CC2)cc1	inactive
Cc1cc(C)c(S(=O)(=O)NCC(c2ccc3c(c2)OCO3)N2CCOCC2)c(C)c1 (configuration not stated)	10.3 µM (active)
CCC(C)NC(=O)Cn1nc(C(F)(F)F)c2c1CCC2 (configuration not stated)	inactive
Cc1cccc(NC(=O)CN2CCCN(S(=O)(=O)c3ccc(Br)s3)CC2)c1	inactive
O=C(NCCc1cccc(F)c1)C1CC(O)CN1C(=O)Nc1ccccc1 (configuration not stated)	inactive
O=c1[nH]nc(CSCc2ccccc2Cl)[nH]1	inactive
Cc1ccccc1-c1nc(NC(C)C)nc2cc(-c3ccccc3)sc12	inactive
Cn1nc(C(F)(F)F)c(C(=O)Nc2cccc(C(F)(F)F)c2)c1SCc1ccc(Cl)cc1	18.4 µM (active)
COc1ccc(NC(=O)CNC(=O)Cc2ccccc2)cc1OC	inactive
Cc1nc2ccccc2c2oc(C(=O)NCCCN3CCC(C)CC3)cc12	inactive
CN(Cc1ccccc1)C(=O)CCS(=O)(=O)c1cc(Br)cc2c1N(C(=O)C1CC1)CC2	inactive
Cc1ccc(S(=O)(=O)/N=C2\C=C(NS(=O)(=O)c3ccc(C)cc3)C(=O)c3ccccc32)cc1	inactive
O=C(c1cnn(-c2ccc(F)cc2)c1-n1cccc1)N1CCN(c2ccc(F)cc2)CC1	23.1 µM (active)
COc1cccc(CNc2nc(NCc3cccs3)nc3ccsc23)c1	inactive
Cc1ccccc1CNC(=O)CSc1nnc(C)c2c(C)n(-c3ccccc3)nc12	inactive
CCNC(=S)Nc1ccc2c(c1)c(=O)n(C)n2Cc1ccc(Cl)cc1	inactive
COc1cc2ccccc2cc1C(=O)Nc1ccc(S(=O)(=O)Nc2cc(C)on2)cc1	inactive
Cc1ccc(C(=O)NNC(=O)C(C)Oc2ccc3ccccc3c2)o1 (configuration not stated)	inactive
O=C(C1CCN(S(=O)(=O)c2ccc(Br)s2)CC1)N1CCN(C2CCCCC2)CC1	inactive

SMILES	Potency
COc1ccc(C(=O)/C=C/c2ccc(OC3CSC3)cc2)cc1	inactive
CCCc1c(-c2ccccc2F)ncn1Cc1ccccc1OC	20.6 µM (active)
COC(=O)c1sccc1S(=O)(=O)N(CC(=O)Nc1ccc(C)c(F)c1)c1ccc(C)c(C)c1	inactive
Cn1c(C(=O)NCCCN2CCCCC2)cc2sccc21	inactive
CCN1CCN(c2c(Cl)cccc2NC(=O)c2ccc(Br)o2)CC1	inactive
COc1cc(C)c(C)cc1S(=O)(=O)N1CCCc2ccccc21	inactive
CCCc1nc2c3ccccc3ccn2c1Cc1ccccc1C(F)(F)F	inactive
COc1cccc(NC(=O)CSc2nnc(-c3cccnc3)o2)c1	inactive
Cc1ccc(NC(=O)c2ccco2)cc1	inactive
CCc1nc2ccc(C(=O)N(C)CCN(C)C)cn2c1N(CC)CCOC	inactive
COc1ccc2nc(N3CCCC(O)C3)c(C#N)cc2c1 (configuration not stated)	inactive
Cc1cccc(C(=O)OCC(=O)Nc2sccc2C(N)=O)c1C	inactive
COc1cc(-c2noc(C3CCCN(S(=O)(=O)c4cccc(Cl)c4)C3)n2)cc(OC)c1OC (configuration not stated)	inactive
Nc1cccc(CCc2nc3ccccc3[nH]2)c1	inactive
CC(=O)NCCn1c(SCC(=O)Nc2ccc(C)cc2)nc2ccccc2c1=O	inactive
Cc1cc(C)cc(NC(=O)CSc2ccccc2)c1	inactive
O=C(OC12CC3CC(CC(C3)C1)C2)c1ccc(NCc2cc(O)ccc2O)cc1	14.6 µM (active)
CCc1cc2c(NC3CCCC3)ncnc2s1	inactive
CC1(C)Cc2cccc(OCC(N)=O)c2O1	inactive
O[C@@H]1C[C@H](c2ccccc2)N(Cc2cccs2)C[C@H]1n1cc(C2CC2)nn1	inactive
COc1ccc(S(=O)(=O)N(C)C)cc1NC(=O)COC(=O)c1n[nH]c2ccccc12	inactive
COc1ccc(N2C(=O)C(CC(=O)Nc3ccc(F)cc3)N(CCc3cccs3)C2=O)cc1 (configuration not stated)	18.4 µM (active)
COC(=O)c1ccc(NCc2cc(O)ccc2O)cc1	inactive
O=C(Nc1ncc2c(n1)-c1ccccc1OC2)c1ccc(Cl)cc1	inactive
COc1cc(OC)c(NC(=O)c2nc(-c3ccncc3)no2)cc1Cl	inactive

SMILES	Potency
O=C1CC2(CCN(C(=O)COc3ccc(F)cc3)CC2)Oc2ccccc21	inactive
Cc1ccc(C)c(N2CCN(S(=O)(=O)c3ccc4c(c3)oc(=O)n4C)CC2)c1	14.6 µM (active)
COc1ccc(C(=O)NC(=S)NNC(=O)c2c(-c3ccccc3)noc2C)cc1	6.51 µM (active)
COc1ccc2c(C)c(CCC(=O)NCc3ccc(OC)c(OC)c3)c(=O)oc2c1	inactive
O=C(c1cccc(S(=O)(=O)Nc2ccccc2Cl)c1)N1CCN(C(=O)c2ccco2)CC1	inactive
CC1CC(=O)Nc2ccccc2N1C(=O)COc1ccc2cc(Br)ccc2c1 (configuration not stated)	16.4 µM (active)
COc1ccc(CN2C(=O)C(CC(=O)NCCCCc3ccccc3)CC(C(=O)N3CCOCC3)=C2C)cc1 (configuration not stated)	inactive
COc1ccc(CCNC(=O)Cc2ccc(C)cc2)cc1OC	inactive
COc1ccc(CCNC(=O)Cn2c(=O)n(-c3ccccc3)c(=O)c3c(C)c(C)sc32)cc1OC	inactive
CCOC(=O)/C(=C\c1ccc([N+](=O)[O-])cc1)C(=O)c1cc(C(C)=O)c(Nc2ccccc2)s1	8.2 µM (active)
CC(=O)N1CCCc2cc(S(=O)(=O)N3CCCC(C(=O)N4CCN(c5cccc(Cl)c5)CC4)C3)ccc21 (configuration not stated)	16.4 µM (active)
O=C(NCc1ccc2c(c1)OCO2)c1c(O)nc2sccn2c1=O	8.2 µM (active)
O=C(c1cc(-c2ccc(F)cc2)on1)N1CCN(c2ccc(F)cc2)CC1	inactive
Cc1cccc(OCC(=O)NCC(=O)N/N=C/c2ccc(N(C)C)cc2)c1	inactive
COCCn1c(SCC(=O)Nc2cc(OC)ccc2OC)nc2c(c1=O)SC(C)C2 (configuration not stated)	inactive
COC(=O)c1ccc(CSc2nc3ccccc3c(=O)n2-c2cccc(OC)c2)o1	inactive
CNC(=O)c1ccc(CN(C)C(=O)c2cc(C3CC3)nc3c2cnn3C(C)C)cc1	inactive
O=C(CN1CCN(c2nc(-c3ccccc3)cs2)CC1)NCc1ccc2c(c1)OCO2	inactive
CSc1ncccc1C(=O)N1CCCC(CCC(=O)NCc2ccccc2F)C1 (configuration not stated)	inactive
CN(C)c1ccc(/C=N/NC(=O)c2ccc(Cn3cc(Br)cn3)o2)cc1	inactive
CCOC(=O)N1CCN(S(=O)(=O)c2cc(Br)cc3c2N(C(=O)C2CC2)CC3)CC1	inactive
Oc1c(CN2CCCC2)cc(COCc2ccccc2)c2cccnc12	20.6 µM (active)
CCOc1cc(N2CCOCC2)c(OCC)cc1NC(=O)COc1cccc2cccnc12	5.17 µM (active)
C=C1C(=O)[C@]23C[C@H]1CCC2[C@@]1(C)C(C[C@@H]3O)[C@](C)(C(=O)O)CC[C@@H]1O (some centres not stated)	inactive
Cc1ccc(C(=O)OCc2nc(N)nc(Nc3ccccc3C)n2)cc1	inactive

SMILES	Potency
Cc1nnc(SC(C)C(=O)c2c[nH]c3ccccc23)n1C1CC1 (configuration not stated)	inactive
COc1ccc(C(=O)NCc2nnc(SCCOc3ccccc3)n2C)cc1	inactive
COc1ccccc1Oc1ccc(S(=O)(=O)Nc2cccnc2)cc1	2.59 µM (active)
NCCCNC(=S)NCCCN(Cc1ccc(Cl)cc1)c1ccc(Br)cn1	inactive
COc1ccc(-c2ccc(CN3C(C(C)C)C(=O)N(Cc4cn(CC5CCCCC5)nn4)CCS3(=O)=O)cc2)cn1 (configuration not stated)	inactive
CCCc1nc2ccccc2c(=O)n1/N=C/c1ccc(O)c(O)c1	inactive
COc1cccc(-c2noc(C3CCCN(C(=O)c4ccc(F)cc4)C3)n2)c1 (configuration not stated)	inactive
Cc1ccc(C(=O)c2c(NC(=O)c3ccccc3)sc(C)c2C)cc1	9.2 µM (active)
COc1ccc(Cl)cc1NC(=O)CSc1nc2ccccc2c2nc(-c3ccccc3)nn12	inactive
O=[N+]([O-])c1ccc(/C=C/c2ccc3cccnc3c2)cc1	inactive
COc1ccc(C2NC(=O)N(C)C3=C2C(=O)N(c2ccc(C(=O)O)cc2)C3)cc1 (configuration not stated)	inactive
C/C(=N\NC(=O)CNc1cccc2ccccc12)c1ccc(Br)s1	inactive
CCOc1ccc(NC(=O)C2CCN(S(=O)(=O)c3cc(-c4noc(C)n4)ccc3C)CC2)cc1	inactive
C=CCOc1ccccc1/C=N/NC(=O)Cc1ccccc1	inactive
CCCCCCC1(C)NC(c2ccc3c(c2)OCO3)=CC(c2ccccc2O)N1 (configuration not stated)	inactive
Cc1ccc(-c2cnc(C(O)c3cc(Cl)cc(Cl)c3)[nH]2)cc1 (configuration not stated)	inactive
CCc1noc(C)c1C(=O)OCC(=O)c1ccc(NC(=O)CC(C)C)cc1	inactive
NC(N)=Nc1nc(-c2ccccc2)c2cc(Cl)ccc2n1	inactive
COc1cccc(CN2CCC(C(=O)NC(c3ccc4c(c3)OCO4)c3ccccn3)CC2)c1 (configuration not stated)	inactive
Cc1c(NS(=O)(=O)c2ccc(Cl)cc2)c(=O)n(-c2ccccc2)n1C	inactive
Cc1ccc([C@H]2C[C@H](O)[C@@H](n3cc(COC(=O)c4ccccc4)nn3)CN2C(=O)C2CCCCC2)cc1	inactive
Cc1ccc(Cn2c(=O)n(Cc3nc(-c4ccccc4)no3)c(=O)c3cc4c(cc32)OCO4)cc1	inactive
